Screening results deposited in PubChem by several laboratories.
CR mimetic SO = reduction of superoxide in aged yeast, primary screen, HTS; hit rate 0.18% among 330,000; superoxide response (% of plate mean), % at 10 µM; S. cerevisiae aged cells, superoxide DHE fluorescence; hits give low values;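 active = superoxide response under a set limit, about three screen SD below normal, cut at about 65% in these data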;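 note: yeast aged for seven days with compound at 30 °C before DHE staining; 100% = average MFI of all compound-treated wells on the plate with controls excluded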
PKA-R1A act = activators of PKA-R1A holoenzyme, primary screen, biochemical, fluorescence polarization, Cy5-IP20, bovine R1A, mouse PKAc. AID 504707, 2011. PKA-R1A dissociation; scaled: DMSO 0%, 113 µM cGMP 100%. hit rate 0.083% among 340,000. activation, % at 11.4 µM;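 active = percent activation above the mean of all tested compounds plus 3 SD, cut at about 19% in these data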;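 note: higher means more PKAc released from R1A so a rise in polarization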
GASC-1 inh = inhibitors of GASC-1 histone demethylase, primary screen, biochemical, fluorescence, DELFIA europium. GST-JMJD2C(1-420) H3K9me3 demethylation. hit rate 0.069% among 330,000. Lysine-specific demethylase 4C (Homo sapiens), Q9H3R0. inhibition, % at 2.35 µM;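 active = more than half of a compound's replicate wells show inhibition beyond 50%, single wells judged on their own value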;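 note: signal counts dimethyl H3K9 product captured on neutravidin plate; 0% = median of DMSO wells and 100% = 0.3 times that DMSO median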
PolyA inh = polyadenylation inhibitors in yeast reporter cells, primary screen, luminescence, S. cerevisiae. S. cerevisiae SKY197-pL101 polyadenylation reporter, beta-gal luminescence; efflux-impaired pdr1/pdr3 knockout yeast; score 100 = 6 SD above DMSO. activity score, % at 12 µM. hit rate 0.02% among 300,000;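 active = lowest replicate activity score at least 50, where 100 means six control SD above control mean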;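 note: yeast exposed to compound for 9 h at 30 °C; higher score means more reporter readthrough which indicates perturbed polyadenylation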
V-ATPase pHluor = regulators of yeast V-ATPase proton pumping, primary screen, pHLuorin cytosolic pH fluorescence | S. cerevisiae | response, % at 10 µM | hit rate 0.37% among 350,000; in the data active = response mostly above about 7.3%, no sharp cut-off; inactive = mostly below about 5.4%; note: actives read high
PKA-R2B activ = activators of PKA-R2B holoenzyme, primary screen, biochemical, fluorescence polarization, Cy5-IP20, human; AID 504700, 2011; activation, % at 11.4 µM; cAMP-dependent protein kinase catalytic subunit beta (Homo sapiens) + cAMP-dependent …; hit rate 0.079% among 340,000; PKA-R2B holoenzyme dissociation; R2B truncated from residue 108, S112A mutant; 0% DMSO only, 100% 113 µM cGMP;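 active = activation above a cutoff set at the mean over all compounds plus 3 SD, cut at about 18% in these data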;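 note: higher means more holoenzyme dissociation and a rise in polarization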
Target sequence (P31323 whole entry, looked up, other chains not shown, the tested form may be a part): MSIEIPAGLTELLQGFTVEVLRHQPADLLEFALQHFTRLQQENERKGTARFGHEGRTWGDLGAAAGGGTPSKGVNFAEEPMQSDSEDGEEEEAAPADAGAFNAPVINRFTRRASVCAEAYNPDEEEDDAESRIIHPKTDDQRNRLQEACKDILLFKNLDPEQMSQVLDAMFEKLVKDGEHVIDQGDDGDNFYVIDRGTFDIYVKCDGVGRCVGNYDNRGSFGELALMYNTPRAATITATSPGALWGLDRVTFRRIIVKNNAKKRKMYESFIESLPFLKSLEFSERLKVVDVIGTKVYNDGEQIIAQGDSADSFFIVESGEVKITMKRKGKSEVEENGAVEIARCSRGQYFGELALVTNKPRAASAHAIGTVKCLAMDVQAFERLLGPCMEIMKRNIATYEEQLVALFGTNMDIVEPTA
V-ATPase pH SP = yeast V-ATPase proton pumping modulators, confirmation, S. cerevisiae, pH-sensitive GFP, second cherry-pick | S. cerevisiae pHLuorin cytosolic pH, V-ATPase proton transport | AID 602197, 2012 | hit rate 2% among 980 | response, % at 10 µM | shares compounds with V-ATPase pHluor; in the data active = response above about 24%;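 note: plate controls were vehicle wells for no effect and positive control wells for full effect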
* marks the source's active call; other numbers are inactive results; / = no result shown. Only some compounds are listed: those with a hit (about 0.78% of all), similar ones and a draw of the others.

SMILES | CR mimetic SO | PKA-R1A act | GASC-1 inh | PolyA inh | V-ATPase pHluor | PKA-R2B activ | V-ATPase pH SP
Cc1noc(NS(=O)(=O)c2ccc(NC(=O)/C=C/c3ccccc3)cc2)c1C | 104 | -4 | 3 | / | 13* | -6 | 4
COc1ccccc1C(CC(=O)N1CCCC1)c1ccc2c(c1)OCO2 (stereo not given) | 95 | -9 | 6 | -11 | 6.8* | -1 | -3
Cc1no[n+]([O-])c1COc1ccc(/C=N/n2nnnc2N)cc1 | 95 | 1 | -5 | 16 | -1 | 7 | /
CCCC(=O)C1=C(O)C(C(=O)OC)C(C)(C)CC1=Nc1ccc(C)cc1 (stereo not given) | 103 | 2 | 1 | 8 | 8.3* | 4 | 1
COc1ccc(C2=C(c3ccc(OC)c(OC)c3)CN3CCCCC3C2)cc1 (stereo not given) | 92 | 3 | -4 | / | -3 | 1 | /
Cc1ccc(NS(=O)(=O)c2cc(C(=O)O)ccc2Cl)cc1 | 94 | 6 | 25 | -10 | 0 | -2 | /
O=C(Cc1cccs1)NCc1cccc(F)c1 | 148 | -4 | 0 | 15 | -2 | 2 | /
COc1ccc(CCNC(=O)CSc2nnc(C(C)N(C)C)n2Cc2ccccc2)cc1OC (stereo not given) | 94 | -10 | -5 | -7 | 3 | -2 | /
CCOC(=O)CCC(=O)NCc1ccc2[nH]c(C)cc2c1 | 86 | -4 | 20 | 0 | 2 | -5 | /
COCCCN(Cc1cc(OC)c(OC)c(OC)c1)C(=S)Nc1cccc(SC)c1 | / | -4 | / | / | 5 | 11 | /
Cc1c(C)c2cc(Cl)c(OCC(=O)NCCCN3CCCC3=O)cc2oc1=O | / | -15 | / | / | 11* | -6 | 2
CCOC(=O)c1c(C)nc2c(c1-c1cc(OC)ccc1OC)C(=O)c1ccccc1-2 | 111 | -2 | -7 | -13 | 1 | 2 | /
Cc1cccc2sc(N(CCCN(C)C)C(=O)c3ccc(Cl)s3)nc12 | 96 | -5 | 7 | 1 | 11* | 2 | 0
O=C(Nc1cccc(Cl)c1Cl)c1ccccc1OCC(=O)N1CCOCC1 | 100 | -6 | 4 | 1 | 11* | 6 | -5
COc1ccc(CCNc2nc(-c3ccco3)cc(C(F)(F)F)n2)cc1OC | 106 | -11 | -3 | -26 | 11* | -9 | 2
CC(CCc1ccccc1)N1CCN(C)CC1 (stereo not given) | 107 | 5 | -15 | 15 | -1 | -2 | /
O=C(COC(=O)CCC(=O)c1ccc(F)cc1)NCCc1ccccc1 | 111 | 1 | -2 | / | 1 | 2 | -6
COc1ccc(CCN2C(=O)C3C4CC(C5C(C(=O)NN)=NOC45)C3C2=O)cc1OC (stereo not given) | 105 | -8 | 1 | 2 | -4 | -1 | /
COCCN(C(=O)COC(=O)CCn1c(C)csc1=O)c1c(N)n(Cc2ccccc2)c(=O)[nH]c1=O | 122 | -6 | 2 | 3 | 15* | -8 | 2
O=C(NCCN1C(=O)S/C(=C\c2ccc(F)cc2)C1=O)c1cccc(S(=O)(=O)N2CCOCC2)c1 | 95 | 10 | 13 | 6 | 0 | 3 | /
CCc1nnc(N/N=C/c2ccc(O)c(OC)c2)n1N | 95 | -6 | -1 | 7 | 7 | 5 | /
COc1cccc(/C(N)=N/OC(=O)Cc2ccccc2[N+](=O)[O-])c1 | 84 | 3 | -30 | 6 | 14* | -8 | 0
CCN(CC)S(=O)(=O)c1cc(OC)c(C)cc1C | 90 | -7 | -4 | 5 | -1 | 7 | /
CCn1cc(S(=O)(=O)N2CCN(Cc3cccc(Cl)c3)CC2)cn1 | 100 | 16 | -12 | -9 | 6.1* | 6 | 1
CC(=O)Nc1ccc2nc(CN3CCN(Cc4ccc(F)cc4)C(CCO)C3)ccc2c1 (stereo not given) | 102 | -6 | -6 | -12 | 11* | -5 | 0
COc1ccc(OCc2nc3c4c(ncn3n2)-c2ccccc2CC42CCCC2)cc1 | 118 | -5 | 20 | 26 | 3 | -8 | /
